Compound activity: PubChem BioAssay, several laboratories
FXIa mix inh: blocks human factor XIa in pooled compound mixtures; P03951; purified FXIa, fluorogenic substrate; inhibition, % at 5 µM; actives 0.19% (n = 62,000); AID 680;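 further: each value is inhibition by a whole ten-compound pool holding the compound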
Cathepsin G inh: inhibitors of human cathepsin G; purified enzyme, AMC-tetrapeptide fluorescence, pooled mixtures; inhibition, % at 5 µM (by protocol); actives 0.2% (n = 62,000); AID 581;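 active means inhibition above 20% in each of the two mixture wells holding the compound; inactive means inhibition of 20% or less in either well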
FXIIa inh mix: inhibitors of human coagulation factor XIIa, pooled mixtures; actives 0.2% (n = 62,000); purified FXIIa, fluorogenic substrate; inhibition, % at 5 µM
C1s block: blocks human complement C1s protease activity; P09871; purified C1s, fluorogenic AMC substrate, pooled mixtures; mean inhibition % of two 10-compound mixtures (stronger effect = higher value), % at 5 µM (by protocol); actives 0.16% (n = 62,000); AID 538;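 active means inhibition above 20% in each of the two 10-compound mixture wells holding the compound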
BAP1 block: human BAP1 deubiquitinase inhibition; Q92560; recombinant BAP1, Ub-AMC hydrolysis fluorescence kinetic; stronger effect = lower value; activity remaining (% of control), % at 20 µM; actives 0.48% (n = 72,000); AID 436;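 active means activity remaining at or below 50% of control, provided the compound also passes the data quality filters; inactive means the rest, including low values that fail the filters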
Target sequence (Q92560 whole entry, looked up): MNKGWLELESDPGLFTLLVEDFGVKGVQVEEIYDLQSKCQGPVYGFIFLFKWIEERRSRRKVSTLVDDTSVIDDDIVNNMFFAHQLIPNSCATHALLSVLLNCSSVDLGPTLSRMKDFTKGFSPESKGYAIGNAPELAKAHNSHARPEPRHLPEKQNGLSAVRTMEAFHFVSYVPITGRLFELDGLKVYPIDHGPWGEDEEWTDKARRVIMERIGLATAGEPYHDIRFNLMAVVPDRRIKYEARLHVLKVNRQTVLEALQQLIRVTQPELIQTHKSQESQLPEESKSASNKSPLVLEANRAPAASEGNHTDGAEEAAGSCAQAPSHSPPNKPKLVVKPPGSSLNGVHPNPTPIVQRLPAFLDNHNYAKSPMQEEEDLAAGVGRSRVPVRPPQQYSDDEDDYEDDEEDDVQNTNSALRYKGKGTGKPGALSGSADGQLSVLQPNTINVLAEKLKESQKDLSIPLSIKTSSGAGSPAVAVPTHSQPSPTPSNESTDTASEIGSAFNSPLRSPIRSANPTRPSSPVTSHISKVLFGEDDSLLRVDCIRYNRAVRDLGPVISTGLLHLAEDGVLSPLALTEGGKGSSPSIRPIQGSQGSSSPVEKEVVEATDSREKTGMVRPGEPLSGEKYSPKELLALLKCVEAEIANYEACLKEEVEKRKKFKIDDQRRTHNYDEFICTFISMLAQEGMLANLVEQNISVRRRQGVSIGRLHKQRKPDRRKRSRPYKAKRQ
Candida biofilm: kills Candida albicans biofilms | C. albicans biofilm + clotrimazole, Alamar Blue | inhibition, % at 6 µM | actives 0.14% (n = 85,000) | AID 834;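 active means inhibition above 20%; inactive means inhibition below 20%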;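 further: preformed 24 hr biofilms exposed to compound for 48 hr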
BAP1 inh confirm: confirmation of human BAP1 enzyme inhibitors; shares compounds with BAP1 block; purified BAP1, Ub-ethyl ester hydrolysis, HPLC; stronger effect = lower value; % of control activity, % at 20 µM; actives 8% (n = 310); AID 753;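 active means percent of control activity at or below 60%; inconclusive means HPLC trace unusable from injection failure or solvent front hiding peaks; inactive means the rest, plus ubiquitin peak ratio over a set limit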
Of the large screens only hits and unclear results are named; the others gave an inactive call (follow-up assays come after a bar, where shown). Most compounds without a hit are left out; they make up all but 0.8% or so of the library. Unless noted, no stated cut-off is given here; in the data, active means inhibition above about 20% (passing the limit was not always enough); inactive means the rest.

Cc1ccc(C(C)C)c(OCC(=O)Nc2ccccc2N2CCN(C)CC2)c1	none
O=C1NCCN1Cc1cccc(Cl)c1	none
COc1ccc2oc(=Nc3cccc4ccccc34)c(C(=O)NC(C)=O)cc2c1	none (no result: FXIa mix inh, Cathepsin G inh, FXIIa inh mix, C1s block, Candida biofilm)
Cc1ccc2cc(C(c3nnnn3C3CCCC3)N(Cc3ccccc3)Cc3ccco3)c(=O)[nH]c2c1 (configuration not stated)	none
CC(=O)N1CCN(c2ccccc2NC(=O)COc2cc(C)ccc2C(C)C)CC1	BAP1 block 43.6 | BAP1 inh confirm inconclusive
COc1ccccc1N1CCN(C(=O)CSc2nc(-c3ccco3)cc(C(F)(F)F)n2)CC1	BAP1 block 47.5 | BAP1 inh confirm inactive
CCCn1c(SCC(=O)Nc2sc(C)c(C)c2C(=O)OCC)nc2c1c(=O)n(C)c(=O)n2C	BAP1 block 45.4 | BAP1 inh confirm inactive
COc1ccc(N(CC(=O)Nc2ccc(F)c(Cl)c2)S(=O)(=O)c2c(C)noc2C)cc1	BAP1 block 42.3 | BAP1 inh confirm inactive
CCOc1cc(S(=O)(=O)N2CCC(Cc3ccccc3)CC2)c(OCC)cc1-n1cnnn1	BAP1 block 40.7 | BAP1 inh confirm inactive
COc1ccc2nc(NC(=O)CCc3nc(-c4ccccc4F)no3)sc2c1	BAP1 block 47.8 | BAP1 inh confirm 39.6
COC(=O)c1oc2ccc(Br)cc2c1NC(=O)c1ccccc1	none
COc1ccccc1Oc1coc2cc(O)ccc2c1=O	BAP1 block 37.0 | BAP1 inh confirm inactive
c1ccc(-c2ccccc2-c2nc(-c3ccncc3)no2)cc1	none
CCOc1ccc(C=Nc2ccc(Br)cc2)cc1	none (no result: FXIa mix inh, Cathepsin G inh, FXIIa inh mix, C1s block, Candida biofilm)
COC(=O)C1=C(C)NC(=O)NC1c1cc(Cl)ccc1OC (configuration not stated)	BAP1 block 49.6 | BAP1 inh confirm inactive
Cc1nc(Nc2cccc(C(F)(F)F)c2)nc2c1C(=O)CC(C)C2 (configuration not stated)	BAP1 block 45.6 | BAP1 inh confirm inactive
CCOc1cc(S(=O)(=O)N2CC=C(c3ccc(F)cc3)CC2)c(OCC)cc1-n1cnnn1	none
COC(=O)[C@H](CCSC)NC(=O)Nc1ccc(C)cc1	none
CCOc1ccc(-n2nc3ccc(NC(=O)COc4ccccc4)cc3n2)cc1	none (no result: FXIa mix inh, Cathepsin G inh, FXIIa inh mix, C1s block, Candida biofilm)
CCOc1ccc(-c2nc(-c3ccccc3C)no2)cc1	BAP1 block 44.6 | BAP1 inh confirm inactive
COc1cc2cc(C)c3nnc(SCC(N)=O)n3c2cc1OC	none
Cc1ccc(C)c(NC(=O)C(CC(=O)O)Cc2ccccc2)c1 (configuration not stated)	none (no result: FXIa mix inh, Cathepsin G inh, FXIIa inh mix, C1s block, Candida biofilm)
CCCn1c(SCC(=O)Nc2ccccc2C(=O)OC)nc2c1c(=O)n(C)c(=O)n2C	none
Cc1cccc(Nc2ncc3c(n2)CC(C)CC3=O)c1 (configuration not stated)	none
O=C(O)c1oc2ccc(Br)cc2c1-n1cccc1	BAP1 block 44.6 | BAP1 inh confirm inactive
CC(=O)SCCC(=O)Nc1ccccc1	none
Cc1nnc(SCC(=O)Nc2sc3c(c2C#N)CCCCC3)n1N	none (no result: FXIa mix inh, Cathepsin G inh, FXIIa inh mix, C1s block, BAP1 block)
O=C(NCc1ccccn1)C1CCC(=O)N1C1CCCCC1 (configuration not stated)	none (no result: FXIa mix inh, Cathepsin G inh, FXIIa inh mix, C1s block, BAP1 block)
N#Cc1c(NC(=O)CSc2nnnn2C2CCCCC2)sc2c1CCCC2	BAP1 block 40.0 | BAP1 inh confirm inactive
CCOc1ccccc1Oc1coc2cc(O)ccc2c1=O	BAP1 block 42.8 | BAP1 inh confirm inactive
CCOC(=O)c1nn(-c2ccccc2)c(C#N)c1NC(=O)c1nn(CC)cc1Br	none
c1ccc2c(-c3nc(C4CCCCC4)no3)cc(-c3ccncc3)nc2c1	BAP1 block 44.6 | BAP1 inh confirm inactive
Cc1ccccc1C(=O)NCCSc1ccccc1	none (no result: FXIa mix inh, Cathepsin G inh, FXIIa inh mix, C1s block, BAP1 block)
CCOc1ccc2c(=O)c(Oc3ccccc3OCC)coc2c1	none (no result: FXIa mix inh, Cathepsin G inh, FXIIa inh mix, C1s block, BAP1 block)
CCOC(=O)N1CCN(S(=O)(=O)c2ccc(C(=O)Nc3sc4c(c3C#N)CCC4)cc2)CC1	BAP1 block 47.5 | BAP1 inh confirm inactive
Cc1cc(C(=O)NCc2cc(C(=O)O)oc2C)c(C)o1	BAP1 block 36.9 | BAP1 inh confirm inactive
COc1cccc(Cn2c(C3CC3)nc3ccc(NC(=O)c4ccco4)cc3c2=O)c1	BAP1 block 48.7 | BAP1 inh confirm inactive
CCOC(=O)N1CCN(c2ncnc3c2cnn3-c2ccc(OC)cc2)CC1	none (no result: FXIa mix inh, Cathepsin G inh, FXIIa inh mix, C1s block) | BAP1 inh confirm inactive
O=C(c1ccccc1)c1ccc(OCC(O)CN2CCN(S(=O)(=O)N3CCCCC3)CC2)cc1 (configuration not stated)	none (no result: FXIa mix inh, Cathepsin G inh, FXIIa inh mix, C1s block, BAP1 block)
Cc1ccc(-n2nc(C)c3c2OC(N)=C(C#N)C3c2ccco2)cc1 (configuration not stated)	none
O=C(Nc1ccc2nc(C3CC3)n(Cc3ccc(F)cc3)c(=O)c2c1)c1ccco1	none
COc1ccc(CCNC(=O)Cn2nnc(-c3ccc(N4CCOCC4)cc3)n2)cc1OC	none
CCC(=O)c1ccc(OCC(O)CN2CCN(S(=O)(=O)N3CCCCC3)CC2)cc1 (configuration not stated)	BAP1 block 41.4 | BAP1 inh confirm inactive
CCCC1C2CN(C(C)C)CC=C2C(C#N)=C(N)C1(C#N)C#N (configuration not stated)	BAP1 block 44.3 | BAP1 inh confirm inactive
CCCCn1c2c(c3ccccc31)CCc1nonc1-2	BAP1 block 41.2 | BAP1 inh confirm 50.5
COCCn1nnnc1C(c1cc2ccc(C)cc2[nH]c1=O)N(Cc1ccco1)Cc1cccs1 (configuration not stated)	BAP1 block 37.6 | BAP1 inh confirm inactive
O=c1[nH]c(=O)n(CCO)c2n[nH]nc12	none (no result: FXIa mix inh, Cathepsin G inh, FXIIa inh mix, C1s block, Candida biofilm)
CCOC(=O)c1c(NC(=O)c2nn(CC)cc2Br)c(C#N)nn1-c1ccccc1	BAP1 block 38.0 | BAP1 inh confirm inactive
